Inconclusive results are not listed. Active and inactive are the calls of the source. Unless noted, calls follow the shape of the dose curve; as a rule, active = well fitted inhibition curve with a large enough effect; inconclusive = small, poorly fitted or top-dose-only effect; inactive = flat fitted curve, though single readings scatter.
Assays:
[1] = qHTS profiling for inhibitors of Plasmodium falciparum proliferation (AID 504749); also: nearly all actives have a fitted effect of over 60% in size;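 as to activity, negative = inhibition: 0% = DMSO vehicle and full inhibition = artemisinin control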; conditions: P. falciparum in erythrocytes, SYBR Green DNA, 72 h
Summary of the method: (§1)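 Three-day growth assay of blood-stage parasites in erythrocytes (0.3% parasitemia, 2.5% hematocrit) at 37 C, 5% CO2, quantified by SYBR Green DNA staining after overnight detergent lysis.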

3D7 = assay: as above; conditions: P. falciparum in erythrocytes, SYBR Green DNA, 72 h; series mostly up to 28.7 µM
Summary of the method: as §1

7G8 = assay: as above; conditions: P. falciparum in erythrocytes, SYBR Green DNA, 72 h; series mostly up to 28.7 µM
Summary of the method: as §1

AA1029 = assay: as above; conditions: P. falciparum in erythrocytes, SYBR Green DNA, 72 h; series mostly up to 28.7 µM
Summary of the method: as §1

AS120 = assay: as above; conditions: P. falciparum in erythrocytes, SYBR Green DNA, 72 h; series mostly up to 28.7 µM
Summary of the method: as §1

ATS189 = assay: as above; conditions: P. falciparum in erythrocytes, SYBR Green DNA, 72 h; series mostly up to 28.7 µM
Summary of the method: as §1

ATS95 = assay: as above; conditions: P. falciparum in erythrocytes, SYBR Green DNA, 72 h; series mostly up to 28.7 µM
Summary of the method: as §1

C2A = assay: as above; conditions: P. falciparum in erythrocytes, SYBR Green DNA, 72 h; series mostly up to 28.7 µM
Summary of the method: as §1

[2] = qHTS for identification of novel therapeutic agents for treatment of microphthalmiaassociated transcription factor (MiT) renal cell carcinoma (RCC) (AID 1963991; calls by dose curve;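 as to z-score: curves scaled with 100% = DMSO viability and 0% = empty wells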); conditions: CellTiter-Glo, 48 h; for z-score: stronger effect = lower value; for Potency: active = Z-AUC below -0.8 in all three lines
Summary of the method: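 UOK109/UOK124/UOK145 (TFE3 fusions, three partners); 500 cells/well; MIPE v4.0, 1912 cpds, 11 conc.; 48 h, 37 C; CellTiter-Glo, 15 min RT; lum. Norm.: DMSO 100%, empty 0%.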

[3] = at 12.8 µM (top of the series), parasite line A
[4] = TFE3-RCC UOK109 viability, measured here: UOK109 Z-AUC
[5] = TFE3-RCC viability, measured here: UOK124 Z-AUC
[6] = TFE3-RCC viability, measured here: UOK145 Z-AUC
[7] = at 28.7 µM (top of the series), parasite line A
[8] = at 28.7 µM (top of the series), parasite line B
[9] = at 12.8 µM (top of the series), parasite line B
Potency is read from the fitted curve at half-maximal effect.

CCN(CC)CCOC(=O)c1ccc(N)cc1
inactive: activity, negative = inhibition [1, 3] -0.702% | outcome (3D7) | Potency (7G8) | outcome (AA1029) | Potency (AS120) | Potency (ATS189) | outcome (ATS95) | outcome (C2A)

NC[C@@H]1O[C@@H](O[C@H]2[C@@H](O)[C@H](O[C@@H]3[C@@H](O)[C@@H](N)C[C@H](N)[C@H]3O[C@H]3O[C@H](CN)[C@@H](O)[C@@H](O)[C@H]3N)O[C@H]2CO)[C@H](N)[C@@H](O)[C@@H]1O
1.35: z-score [2, 4]
0.643: z-score [2, 5]
1.63: z-score [2, 6]

c1ccc2c(-c3cnn4cc(-c5ccc(N6CCNCC6)cc5)cnc34)ccnc2c1
active: Potency ([2]; TFE3-RCC UOK109 viability) 18.7 µM
-0.898: z-score [2, 4]
-1.11: z-score [2, 6]
-1.42: z-score [2, 5]

CN(C)CCC(c1ccccc1)c1ccccn1 (stereo not drawn)
inactive: activity, negative = inhibition [1, 7] 8.91% | activity, negative = inhibition [1, 8] 5.22% | outcome (3D7) | Potency (AS120) | Potency (ATS189) | outcome (C2A)
active: Potency (7G8) 5.62 µM

O=C1NCC2(CCN(CCc3ccccc3)CC2)O1
inactive: activity, negative = inhibition [1, 7] 12% | activity, negative = inhibition [1, 8] 1.55% | outcome (3D7) | Potency (7G8) | outcome (AA1029) | Potency (AS120) | Potency (ATS189) | outcome (ATS95) | outcome (C2A)

C[C@]12CC[C@@H]3c4ccc(O)cc4CC[C@H]3[C@H]1C[C@@H](O)[C@H]2O
0.59: z-score [2, 6]
1.3: z-score [2, 4]
0.473: z-score [2, 5]

NC1CCC(Nc2nc(Nc3ccc(C(=O)N4CCCCC4)cc3)c3ncn(-c4cccc(F)c4)c3n2)CC1 (stereo not drawn)
0.32: z-score [2, 4]
0.657: z-score [2, 6]
0.539: z-score [2, 5]

O=C1NC(=O)C(c2ccccc2)(c2ccccc2)N1
inactive: activity, negative = inhibition [1, 7] 3.02% | activity, negative = inhibition [1, 8] -26.3% | outcome (3D7) | Potency (7G8) | outcome (AA1029) | Potency (AS120) | Potency (ATS189) | outcome (ATS95) | outcome (C2A)

O=c1[nH]cnc2c1ncn2[C@H]1CC[C@@H](CO)O1
active: Potency (7G8) 10 µM
inactive: activity, negative = inhibition [1, 7] -0.993% | activity, negative = inhibition [1, 8] 7.28% | outcome (3D7) | outcome (AA1029) | Potency (AS120) | Potency (ATS189) | outcome (ATS95) | outcome (C2A)

CCN(CC)CCNC(=O)c1ccc(N)cc1
inactive: activity, negative = inhibition [1, 7] 6.98% | activity, negative = inhibition [1, 8] 5.88% | outcome (3D7) | Potency (7G8) | outcome (AA1029) | Potency (AS120) | Potency (ATS189) | outcome (ATS95) | outcome (C2A)

NC(N)=Nc1nc(CSCC/C(N)=N/S(N)(=O)=O)cs1
inactive: activity, negative = inhibition [1, 7] -15% | activity, negative = inhibition [1, 8] 4.88% | outcome (3D7) | Potency (7G8) | outcome (AA1029) | Potency (AS120) | Potency (ATS189) | outcome (ATS95) | outcome (C2A)

CC(=NNC(=S)N1CCC1)c1ccccn1
-4: z-score [2, 4]
-1.96: z-score [2, 5]
active: Potency ([2]; TFE3-RCC UOK109 viability) 0.00332 µM
-2.39: z-score [2, 6]

CCN1CCC[C@H]1CNC(=O)c1cc(S(N)(=O)=O)ccc1OC
inactive: activity, negative = inhibition [1, 7] 7.08% | activity, negative = inhibition [1, 8] 23% | outcome (3D7) | Potency (7G8) | outcome (AA1029) | Potency (AS120) | Potency (ATS189) | outcome (ATS95) | outcome (C2A)

CCCCC1C(=O)N(c2ccccc2)N(c2ccccc2)C1=O
inactive: Potency (7G8)

C[C@@H]1CCN(C(=O)CC#N)C[C@H]1N(C)c1ncnc2[nH]ccc12
-0.115: z-score [2, 6]
-0.116: z-score [2, 4]
0.39: z-score [2, 5]

CO[C@H]1C=CC=C(C)C(=O)NC2=CC(=O)C(NCCN(C)C)=C(C[C@@H](C)C[C@H](OC)[C@@H](O)[C@@H](C)C=C(C)[C@@H]1OC(N)=O)C2=O
active: Potency ([2]; TFE3-RCC UOK109 viability) 2.64 µM
-3.65: z-score [2, 5]
-1.68: z-score [2, 6]
-1.45: z-score [2, 4]

CC(=O)CCCCn1c(=O)c2c(ncn2C)n(C)c1=O
inactive: activity, negative = inhibition [1, 3] -2.51% | activity, negative = inhibition [1, 9] 2.9% | outcome (3D7) | Potency (7G8) | outcome (AA1029) | Potency (AS120) | Potency (ATS189) | outcome (ATS95) | outcome (C2A)

C[N+](C)(C)CCCCCC[N+](C)(C)C
inactive: activity, negative = inhibition [1, 7] 4.23% | activity, negative = inhibition [1, 8] 5.66% | outcome (3D7) | Potency (7G8) | outcome (AA1029) | Potency (AS120) | Potency (ATS189) | outcome (ATS95) | outcome (C2A)

CCN(CC)C(=O)c1ccc(O)c(OC)c1
inactive: activity, negative = inhibition [1, 3] 6.06% | activity, negative = inhibition [1, 9] 6.5% | activity, negative = inhibition [1, 7] 14.7% | activity, negative = inhibition [1, 8] -14.5% | outcome (3D7) | Potency (7G8) | outcome (AA1029) | Potency (AS120) | Potency (ATS189) | outcome (ATS95) | outcome (C2A)

CC1(C)O[C@H]2C[C@@H]3[C@H]4CCC5=CC(=O)C=C[C@]5(C)[C@@]4(F)[C@@H](O)C[C@]3(C)[C@]2(C(=O)CO)O1
active: Potency (7G8) 8.91 µM
inactive: activity, negative = inhibition [1, 7] -0.373% | activity, negative = inhibition [1, 8] -9.39% | outcome (3D7) | outcome (AA1029) | Potency (ATS189) | outcome (ATS95) | outcome (C2A)

CC[C@H]1OC(=O)[C@H](C)[C@@H](O[C@H]2C[C@@](C)(OC)[C@@H](O)[C@H](C)O2)[C@H](C)[C@@H](O[C@@H]2O[C@H](C)C[C@H](N(C)C)[C@@H]2O)[C@](C)(O)C[C@@H](C)CN(C)[C@H](C)[C@@H](O)[C@]1(C)O
-4: z-score [2, 4]
0.923: z-score [2, 6]
0.7: z-score [2, 5]

Nc1ncnc2c1ncn2[C@@H]1O[C@@H](CO)[C@H](O)[C@H]1O
0.834: z-score [2, 4]
0.73: z-score [2, 6]
0.529: z-score [2, 5]

O=C(O)c1cc(-c2ccccc2)nc2ccccc12
inactive: activity, negative = inhibition [1, 7] -2.25% | activity, negative = inhibition [1, 8] 7.48% | outcome (3D7) | Potency (7G8) | outcome (AA1029) | Potency (AS120) | Potency (ATS189) | outcome (ATS95) | outcome (C2A)

C=C1C(=O)OC2C=C(C)CCC=C(C)CCC12 (stereo not drawn)
0.643: z-score [2, 5]
0.399: z-score [2, 6]
0.459: z-score [2, 4]

O=C(NCCN1CCOCC1)c1ccc(Cl)cc1
inactive: activity, negative = inhibition [1, 7] 9.62% | activity, negative = inhibition [1, 8] 3.61% | outcome (3D7) | Potency (7G8) | outcome (AA1029) | Potency (AS120) | Potency (ATS189) | outcome (ATS95) | outcome (C2A)

Source: PubChem BioAssay (NCATS)
